In PubChem BioAssay AID1159580 (chemical genetic matrix, 2015):
In all, about 5,500 compounds went through this assay and about 2,000 (36%) were called active. About 18% were inconclusive and are not listed. Rule as the data show it: active = normalized growth mostly below about 0.91 (no sharp cut-off); inconclusive = no clear call, values can overlap the other calls; inactive = mostly above about 0.92. This is one part of the list.

Assay: chemical genetic growth profiling, strain panel (AID 1159580);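 also: tested at 20 µM; growth read once vehicle control cultures reached saturation at 30 °C; 1 = growth at the plate median or of vehicle wells; lower values mean less growth of the strain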
Settings: growth OD

Measured: normalized growth

Clc1ccc(C(OCCN2CCCCC2)c2ccccc2)cc1 (centres undefined)
inactive: S. cerevisiae deletion strains, locus YJR043C, strain POL32, active compounds read low 1.02 | S. cerevisiae deletion strains, locus YJR075W, strain HOC1, active compounds read low 0.948 | S. cerevisiae deletion strains, locus YKL009W, strain mrt4, active compounds read low 0.996 | S. cerevisiae deletion strains, locus YKL068W, active compounds read low 1 | S. cerevisiae deletion strains, locus YKL085W, strain MDH1 (second series), active compounds read low 0.997 | S. cerevisiae deletion strains, locus YKL085W, strain MDH1, active compounds read low 0.997 | S. cerevisiae deletion strains, locus YKL160W, strain elf1, active compounds read low 1.02 | S. cerevisiae deletion strains, locus YKL190W, strain CNB1, active compounds read low 1.01 | S. cerevisiae deletion strains, locus YKR001C, strain vps1, active compounds read low 0.994 | S. cerevisiae deletion strains, locus YKR026C, strain gcn3, active compounds read low 1.02 | S. cerevisiae deletion strains, locus YKR091W, strain srl3, active compounds read low 1.02 | S. cerevisiae deletion strains, locus YLL001W, strain dnm1, active compounds read low 1.02 | S. cerevisiae deletion strains, locus YLL026W, active compounds read low 1.02 | S. cerevisiae deletion strains, locus YLL041C, strain sdh2, active compounds read low 1.01 | S. cerevisiae deletion strains, locus YLR027C, strain aat2, active compounds read low 1.02 | S. cerevisiae deletion strains, locus YLR039C, strain RIC1, active compounds read low 1.26 | S. cerevisiae deletion strains, locus YLR058C, strain SHM2, active compounds read low 1 | S. cerevisiae deletion strains, locus YLR102C, strain apc9, active compounds read low 0.999 | S. cerevisiae deletion strains, locus YLR221C, strain rsa3, active compounds read low 1.01 | S. cerevisiae deletion strains, locus YLR258W, strain gsy2, active compounds read low 1.02 | S. cerevisiae deletion strains, locus YLR262C, strain YPT6 (second series), active compounds read low 1.07 | S. cerevisiae deletion strains, locus YLR262C, strain YPT6, active compounds read low 1.27 | S. cerevisiae deletion strains, locus YLR268W, strain sec22, active compounds read low 0.96 | S. cerevisiae deletion strains, locus YLR320W, strain mms22, active compounds read low 1.01 | S. cerevisiae deletion strains, locus YLR330W, strain CHS5, active compounds read low 1.01 | S. cerevisiae deletion strains, locus YLR342W, strain FKS1 (second series), active compounds read low 0.907 | S. cerevisiae deletion strains, locus YLR342W, strain FKS1, active compounds read low 1.04 | S. cerevisiae deletion strains, locus YLR357W, strain rsc2, active compounds read low 1.02 | S. cerevisiae deletion strains, locus YLR370C, strain arc18, active compounds read low 1 | S. cerevisiae deletion strains, locus YLR371W, strain rom2, active compounds read low 1.01 | S. cerevisiae deletion strains, locus YLR384C, strain iki3, active compounds read low 1.01 | S. cerevisiae deletion strains, locus YLR418C, strain cdc73, active compounds read low 0.852 | S. cerevisiae deletion strains, locus YML016C, strain PPZ1, active compounds read low 0.999 | S. cerevisiae deletion strains, locus YML032C, strain rad52, active compounds read low 0.979 | S. cerevisiae deletion strains, locus YML120C, strain ndi1, active compounds read low 1.01 | S. cerevisiae deletion strains, locus YML124C, strain tub3, active compounds read low 1.01 | S. cerevisiae deletion strains, locus YMR058W, strain fet3, active compounds read low 1.02 | S. cerevisiae deletion strains, locus YMR078C, strain ctf18, active compounds read low 1 | S. cerevisiae deletion strains, locus YMR125W, strain sto1, active compounds read low 1.03 | S. cerevisiae deletion strains, locus YMR129W, active compounds read low 1.03 | S. cerevisiae deletion strains, locus YMR205C, strain PFK2, active compounds read low 1.01 | S. cerevisiae deletion strains, locus YMR223W, strain ubp8, active compounds read low 0.987 | S. cerevisiae deletion strains, locus YMR231W, strain pep5, active compounds read low 1.02 | S. cerevisiae deletion strains, locus YMR263W, strain SAP30, active compounds read low 0.977 | S. cerevisiae deletion strains, locus YMR307W, strain GAS1, active compounds read low 1.12 | S. cerevisiae deletion strains, locus YNL067W, strain RPL9B, active compounds read low 0.98 | S. cerevisiae deletion strains, locus YNL071W, strain lat1, active compounds read low 1.02 | S. cerevisiae deletion strains, locus YNL128W, strain TEP1, active compounds read low 0.955 | S. cerevisiae deletion strains, locus YNL153C, strain GIM3, active compounds read low 0.971 | S. cerevisiae deletion strains, locus YNL209W, strain ssb2, active compounds read low 1.03 | S. cerevisiae deletion strains, locus YNL233W, strain BNI4, active compounds read low 0.986 | S. cerevisiae deletion strains, locus YNL248C, strain rpa49, active compounds read low 1.03 | S. cerevisiae deletion strains, locus YNL250W, strain rad50, active compounds read low 0.991 | S. cerevisiae deletion strains, locus YNL271C, strain bni1, active compounds read low 0.997 | S. cerevisiae deletion strains, locus YNL298W, strain CLA4, active compounds read low 1 | S. cerevisiae deletion strains, locus YNL307C, strain MCK1, active compounds read low 0.992 | S. cerevisiae deletion strains, locus YNL322C, strain KRE1 (second series), active compounds read low 1.03 | S. cerevisiae deletion strains, locus YNL322C, strain KRE1, active compounds read low 1.01 | S. cerevisiae deletion strains, locus YNR049C, strain mso1, active compounds read low 0.999 | S. cerevisiae deletion strains, locus YNR052C, strain pop2, active compounds read low 0.965 | S. cerevisiae deletion strains, locus YOL006C, strain TOP1, active compounds read low 0.592 | S. cerevisiae deletion strains, locus YOL012C, strain htz1 0.731 | S. cerevisiae deletion strains, locus YOL147C, strain pex11, active compounds read low 0.997 | S. cerevisiae deletion strains, locus YOR001W, strain rrp6, active compounds read low 1.02 | S. cerevisiae deletion strains, locus YOR061W, strain CKA2, active compounds read low 1 | S. cerevisiae deletion strains, locus YOR069W, strain VPS5, active compounds read low 0.997 | S. cerevisiae deletion strains, locus YOR070C, strain gyp1, active compounds read low 1.03 | S. cerevisiae deletion strains, locus YOR080W, strain dia2, active compounds read low 1.02 | S. cerevisiae deletion strains, locus YOR083W, strain WHI5, active compounds read low 1.02 | S. cerevisiae deletion strains, locus YOR106W, strain vam3, active compounds read low 1.01 | S. cerevisiae deletion strains, locus YOR136W, strain idh2, active compounds read low 1 | S. cerevisiae deletion strains, locus YOR144C, strain elg1, active compounds read low 1 | S. cerevisiae deletion strains, locus YOR184W, strain ser1, active compounds read low 1.04 | S. cerevisiae deletion strains, locus YOR265W, strain rbl2, active compounds read low 1.01 | S. cerevisiae deletion strains, locus YOR270C, strain vph1, active compounds read low 0.797 | S. cerevisiae deletion strains, locus YOR290C, strain snf2, active compounds read low 1.01 | S. cerevisiae deletion strains, locus YOR316C, strain cot1, active compounds read low 1 | S. cerevisiae deletion strains, locus YPL051W, strain arl3, active compounds read low 1.01 | S. cerevisiae deletion strains, locus YPL055C, strain LGE1, active compounds read low 0.958 | S. cerevisiae deletion strains, locus YPL078C, strain atp4, active compounds read low 1.02 | S. cerevisiae deletion strains, locus YPL106C, strain sse1, active compounds read low 1.02 | S. cerevisiae deletion strains, locus YPL240C, strain hsp82, active compounds read low 1.01 | S. cerevisiae deletion strains, locus YPL241C, strain CIN2, active compounds read low 1 | S. cerevisiae deletion strains, locus YPR119W, strain clb2, active compounds read low 1 | S. cerevisiae deletion strains, locus YPR141C, strain kar3, active compounds read low 0.993 | S. cerevisiae deletion strains, locus YPR163C, strain tif3, active compounds read low 0.981 | S. cerevisiae deletion strains, locus YPR167C, strain met16, active compounds read low 1 | S. cerevisiae deletion strains, strain wtn01, active compounds read low 0.974 | S. cerevisiae strains, strain wild type, active compounds read low 0.988
